Test results from PubChem BioAssay (EPA / NIEHS).
Active and inactive are the calls of the source. Rule for the calls: active = hit-call score of the fitted dose curve at least 0.9, where 1 is the maximum; inactive = score below 0.9.

Columns and labels:
[1] = read-out: TIMP metallopeptidase inhibitor 2 (TIMP2), TIMP2 (gene 7077); assay: BSK_KF3CT_TIMP2: BioMAP Diversity Plus: KF3CT Assay for TIMP metallopeptidase inhibitor 2 (TIMP2) Biomarker Activity (AID 2283071); conditions: primary human keratinocytes with fibroblasts; actives raise or lower the signal
How it was run: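 Keratinocyte–fibroblast co-culture, 24 h exposure; TIMP-2 ELISA, DMSO-normalised bidirectional fit. Parallel SRB (0.1%, TCA-fixed, 560 nm) total-protein staining gauges cytotoxicity.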

[2] = read-out: Transforming growth factor beta 1 (TGFb1), TGFB1 (gene 7040); assay: BSK_KF3CT_TGFb1: BioMAP Diversity Plus: KF3CT Assay for Transforming growth factor beta 1 (TGFb1) Biomarker Activity (AID 2283072); conditions: primary human keratinocytes with fibroblasts; actives raise or lower the signal
How it was run: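 Signal changes in either direction, relative to DMSO, define activity here. TGF-b1 is read by ELISA from a human keratinocyte-fibroblast co-culture 24 h post-dose.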

[3] = read-out: C-C motif chemokine 2 (Homo sapiens) (UniProt P13500); assay: BSK_KF3CT_MCP1: BioMAP Diversity Plus: KF3CT Assay for Monocyte Chemoattractant Protein 1 (MCP1/CCL2) Biomarker Activity (AID 2283073); conditions: primary human keratinocytes with fibroblasts; actives raise or lower the signal
How it was run: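 Human keratinocyte plus foreskin fibroblast primary co-culture exposed to chemical for 24 h. MCP-1 levels measured by ELISA. Bidirectional curve fitting relative to DMSO negative control as baseline.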

[4] = read-out: Matrix Metallopeptidase 9 (MMP9), MMP9 (gene 4318); assay: BSK_KF3CT_MMP9: BioMAP Diversity Plus: KF3CT Assay for Matrix Metallopeptidase 9 (MMP9) Biomarker Activity (AID 2283074); conditions: primary human keratinocytes with fibroblasts; actives raise or lower the signal;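 for AC50: MMP9 protein level quantified by ELISA in the co-culture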
How it was run: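 Human keratinocyte and foreskin fibroblast co-culture exposed to chemicals for 24 h; MMP9 biomarker measured by ELISA, bidirectional fitting relative to DMSO; cytotoxicity tracked by SRB total protein staining in parallel cultures.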

[5] = read-out: urokinase plasminogen activator (uPA), PLAU (gene 5328); assay: BSK_KF3CT_uPA: BioMAP Diversity Plus: KF3CT Assay for urokinase plasminogen activator (uPA) Biomarker Activity (AID 2283075); conditions: primary human keratinocytes with fibroblasts; actives raise or lower the signal
How it was run: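 Primary human keratinocyte/foreskin fibroblast co-culture exposed to chemical; uPA measured by ELISA at 24 h. Bidirectional fit versus DMSO, with parallel SRB total-protein staining for cytotoxicity.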

CD40, CD40 (gene 958) [6] = assay: BSK_LPS_CD40: BioMAP Diversity Plus: LPS Assay for CD40 Biomarker Activity (AID 2283076); conditions: primary human HUVEC with PBMC; actives raise or lower the signal
How it was run: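 Primary human umbilical vein endothelial cells co-cultured with peripheral blood mononuclear cells, LPS-stimulated, were dosed with chemical and read 24 h later. CD40 levels were measured by ELISA and fitted bidirectionally against DMSO as negative control and baseline.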

[7] = read-out: E-selectin (Homo sapiens) (UniProt P16581); assay: BSK_LPS_Eselectin: BioMAP Diversity Plus: LPS Assay for Eselectin Biomarker Activity (AID 2283077); conditions: primary human HUVEC with PBMC; actives raise or lower the signal
How it was run: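 Human umbilical vein endothelial cells co-cultured with peripheral blood mononuclear cells under LPS stimulation; E-selectin measured by ELISA 24 h after chemical dosing. Activity fitted bidirectionally against DMSO as negative control and baseline.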

[8] = read-out: Interleukin-8 (IL8), CXCL8 (gene 3576); assay: BSK_LPS_IL8: BioMAP Diversity Plus: LPS Assay for Interleukin-8 (IL8) Biomarker Activity (AID 2283078); conditions: primary human HUVEC with PBMC; actives raise or lower the signal
How it was run: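 Human umbilical vein endothelial cells co-cultured with PBMC were stimulated with LPS; IL-8 levels were measured by ELISA 24 h after chemical dosing. Activity was fitted bidirectionally against DMSO as negative control and baseline.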

[9] = BSK_LPS_SRB: Viability Assessment in the BioMAP Diversity Plus: LPS Assay (AID 2283079); conditions: primary human HUVEC with PBMC;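 note: total protein by sulforhodamine B absorbance as a cytotoxicity measure; measured one day after compound addition; fitted in both directions against DMSO so loss or gain of signal counts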
How it was run: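 Human umbilical vein endothelial cells co-cultured with PBMC (LPS system) were dosed for 24 h. Total protein was stained with 0.1% sulforhodamine B after 10% TCA fixation, read at 560 nm, and fitted bidirectionally against DMSO baseline.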

[10] = read-out: Monocyte Chemoattractant Protein-1 (MCP1), CCL2 (gene 6347); assay: BSK_LPS_MCP1: BioMAP Diversity Plus: LPS Assay for Monocyte Chemoattractant Protein-1 (MCP1) Biomarker Activity (AID 2283081); conditions: primary human HUVEC with PBMC; actives raise or lower the signal;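 for AC50: secreted MCP-1 protein quantified by ELISA in culture supernatant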
How it was run: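 HUVEC plus PBMC co-culture (human primary cells, LPS system) exposed to test chemical for 24 h; MCP-1 measured by ELISA. Bidirectional curve fitting against DMSO baseline; parallel SRB total-protein staining flags overt cytotoxicity.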

[11] = BSK_LPS_PGE2: BioMAP Diversity Plus: LPS Assay for Prostaglandin E2 (PGE2) Biomarker Activity (AID 2283082); conditions: primary human HUVEC with PBMC; actives raise or lower the signal;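 for AC50: secreted prostaglandin E2 measured by ELISA in LPS-stimulated co-culture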
How it was run: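 Endpoint derived from bidirectional curve fitting versus DMSO of ELISA-measured PGE2 in LPS-stimulated human primary vascular co-culture (HUVEC with PBMC) harvested at 24 h.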

[12] = read-out: Macrophage colony-stimulating factor (MCSF), CSF1 (gene 1435); assay: BSK_LPS_MCSF: BioMAP Diversity Plus: LPS Assay for Macrophage colony-stimulating factor (MCSF) Biomarker Activity (AID 2283083); conditions: primary human HUVEC with PBMC; actives raise or lower the signal
How it was run: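 Human umbilical vein endothelial cells co-cultured with peripheral blood mononuclear cells were exposed to compound for 24 h. M-CSF levels were measured by ELISA, and bidirectional curve fitting used DMSO as the negative control and baseline.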

[13] = read-out: Tissue Factor, F3 (gene 2152); assay: BSK_LPS_TissueFactor: BioMAP Diversity Plus: LPS Assay for Tissue Factor Biomarker Activity (AID 2283084); conditions: primary human HUVEC with PBMC; actives raise or lower the signal
How it was run: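 Human umbilical vein endothelial cells co-cultured with peripheral blood mononuclear cells were dosed and stimulated with LPS. Cell-surface CD142 was quantified by ELISA at 24 h. Activity was fitted bidirectionally against DMSO baseline.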

[14] = read-out: Tumor necrosis factor (Homo sapiens) (UniProt P01375); assay: BSK_LPS_TNFa: BioMAP Diversity Plus: LPS Assay for Tumour Necrosis Factor alpha (TNFa) Biomarker Activity (AID 2283085); conditions: primary human HUVEC with PBMC; actives raise or lower the signal
How it was run: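 Primary human vascular co-culture of HUVEC and PBMC; TNFa ELISA 24 h after treatment, analysed as increase or decrease relative to DMSO control.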

[15] = read-out: Vascular cell adhesion molecule 1 (VCAM1), VCAM1 (gene 7412); assay: BSK_LPS_VCAM1: BioMAP Diversity Plus: LPS Assay for Vascular cell adhesion molecule 1 (VCAM1) Biomarker Activity (AID 2283086); conditions: primary human HUVEC with PBMC; actives raise or lower the signal
How it was run: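 Primary human vascular co-culture (umbilical vein endothelium plus PBMC) stimulated with LPS received chemical; 24 h later VCAM-1 was read by ELISA. Overt cytotoxicity was assessed by sulforhodamine B staining of parallel cultures at the same time point.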

CD38, CD38 (gene 952) = assay: BSK_SAg_CD38: BioMAP Diversity Plus: SAg Assay for CD38 Biomarker Activity (AID 2283087); conditions: primary human HUVEC with PBMC; actives raise or lower the signal
How it was run: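 Fluorescence ELISA of cell-surface CD38 served as the read-out, with either increase or decrease fitted against DMSO controls. Cells were a human umbilical vein endothelium plus PBMC co-culture under SEB/TSST-1 stimulation, measured 24 h after dosing.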

CD40, CD40 (gene 958) [16] = assay: BSK_SAg_CD40: BioMAP Diversity Plus: SAg Assay for CD40 Biomarker Activity (AID 2283088); conditions: primary human HUVEC with PBMC; actives raise or lower the signal
How it was run: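 Human umbilical vein endothelial cells co-cultured with PBMC; CD40 levels measured by ELISA with fluorescence read-out 24 h after chemical dosing. Gain or loss of signal fitted bidirectionally against DMSO baseline.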

CD69, CD69 (gene 969) = assay: BSK_SAg_CD69: BioMAP Diversity Plus: SAg Assay for CD69 Biomarker Activity (AID 2283089); conditions: primary human HUVEC with PBMC; actives raise or lower the signal;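 for AC50: cell surface CD69 protein quantified by ELISA with fluorescence detection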
How it was run: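 HUVEC co-cultured with PBMC were dosed with chemical, and CD69 was measured by ELISA with fluorescence read-out 24 h later. Bidirectional curve fitting used DMSO as negative control and activity baseline.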

[17] = read-out: Monocyte Chemoattractant Protein-1 (MCP1), CCL2 (gene 6347); assay: BSK_SAg_MCP1: BioMAP Diversity Plus: SAg Assay for Monocyte Chemoattractant Protein-1 (MCP1) Biomarker Activity (AID 2283090); conditions: primary human HUVEC with PBMC; actives raise or lower the signal
How it was run: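 MCP-1 levels in the endothelial–PBMC SAg co-culture were quantified by ELISA at 24 h post-dosing; both increases and decreases versus DMSO scored. Cytotoxicity monitored by SRB total protein in parallel cultures.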

[18] = read-out: Interleukin-1 alpha (IL1a), IL1A (gene 3552); assay: BSK_LPS_IL1a: BioMAP Diversity Plus: LPS Assay for Interleukin-1 alpha (IL1a) Biomarker Activity (AID 2283080); conditions: primary human HUVEC with PBMC; actives raise or lower the signal
How it was run: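 Human umbilical vein endothelial cells co-cultured with peripheral blood mononuclear cells were LPS-stimulated and exposed to test chemicals for 24 h. IL-1 alpha was quantified by ELISA, with bidirectional curve fitting against DMSO as the negative control and baseline.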

Measured: AC50

Sequence of Tumor necrosis factor (Homo sapiens) (P01375 whole entry, looked up): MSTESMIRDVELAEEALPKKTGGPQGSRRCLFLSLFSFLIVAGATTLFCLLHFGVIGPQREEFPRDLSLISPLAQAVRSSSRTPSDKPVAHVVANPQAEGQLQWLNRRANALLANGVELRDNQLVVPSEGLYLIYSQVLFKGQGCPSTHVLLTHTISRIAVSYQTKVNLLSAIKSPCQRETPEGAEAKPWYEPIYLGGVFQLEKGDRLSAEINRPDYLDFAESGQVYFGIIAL
Sequence of E-selectin (Homo sapiens) (P16581 whole entry, looked up): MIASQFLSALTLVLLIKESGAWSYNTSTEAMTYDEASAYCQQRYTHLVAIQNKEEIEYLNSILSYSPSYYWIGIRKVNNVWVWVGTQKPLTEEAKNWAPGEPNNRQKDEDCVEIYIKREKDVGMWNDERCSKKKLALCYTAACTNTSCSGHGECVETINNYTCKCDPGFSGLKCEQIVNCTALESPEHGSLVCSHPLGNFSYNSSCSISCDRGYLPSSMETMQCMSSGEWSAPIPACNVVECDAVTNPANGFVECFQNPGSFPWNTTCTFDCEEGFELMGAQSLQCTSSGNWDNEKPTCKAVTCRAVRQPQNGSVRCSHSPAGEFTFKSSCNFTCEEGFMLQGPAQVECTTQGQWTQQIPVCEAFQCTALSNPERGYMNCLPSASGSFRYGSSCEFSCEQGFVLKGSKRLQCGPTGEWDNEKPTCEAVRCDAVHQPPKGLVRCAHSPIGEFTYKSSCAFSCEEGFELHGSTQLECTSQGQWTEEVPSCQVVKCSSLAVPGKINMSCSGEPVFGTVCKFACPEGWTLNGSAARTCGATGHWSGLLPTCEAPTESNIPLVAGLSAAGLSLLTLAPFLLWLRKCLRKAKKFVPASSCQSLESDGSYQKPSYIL

CCCCCCCCCCCCO
inactive: CD40, CD40 (gene 958) [6] | [8] | [11]
active: [1] 30 µM | [2] 30.9 µM | [3] 35 µM | [4] 33 µM | [5] 30.4 µM | [7] 19.8 µM | [9] 30.4 µM | [10] 34.8 µM | [12] 32.2 µM | [13] 19.8 µM | [14] 29.7 µM | [15] 19.8 µM | CD38, CD38 (gene 952) 34.7 µM | CD40, CD40 (gene 958) [16] 31.6 µM | CD69, CD69 (gene 969) 31 µM | [17] 30.4 µM

Cc1cccc2ccccc12
not listed: [5] | [17]
inactive: all other assays above

COCC(C)OCC(C)OCC(C)O (centres undefined)
not listed: [5] | [13] | [17] | [18]
inactive: all other assays above

CN1C(=O)CC[C@H]1c1cccnc1
not listed: [5] | [13] | [17] | [18]
inactive: all other assays above

CC(C)(C)c1cc(/C=C2\SC(N)=NC2=O)cc(C(C)(C)C)c1O
active: [1] 11.5 µM | [2] 12.8 µM | [3] 6.59 µM | [4] 9.79 µM | CD40, CD40 (gene 958) [6] 13 µM | [7] 27.2 µM | [8] 20 µM | [9] 26.4 µM | [10] 26.9 µM | [11] 0.186 µM | [12] 16 µM | [14] 11.7 µM | [15] 15.6 µM | CD38, CD38 (gene 952) 12.2 µM | CD40, CD40 (gene 958) [16] 17.4 µM | CD69, CD69 (gene 969) 20 µM | [17] 12.7 µM

O=C(Nc1ccc(Cl)cc1)Nc1ccc(Cl)c(Cl)c1
active: CD40, CD40 (gene 958) [6] 2.42 µM | [7] 2.15 µM | [8] 1.74 µM | [9] 2.03 µM | [18] 3.86 µM | [10] 3.51 µM | [11] 1.9 µM | [12] 11.8 µM | [13] 2.26 µM | [14] 3.23 µM | [15] 3.92 µM | CD38, CD38 (gene 952) 2.11 µM | CD40, CD40 (gene 958) [16] 3.04 µM | CD69, CD69 (gene 969) 1.91 µM
inactive: [1] | [2] | [3] | [5]
